Measured values: PubChem BioAssay (Tox21)
Results filed as inconclusive are left out. A call without a number means that no potency is given here. Unmarked numbers belong to inactive results. Active and inactive are the calls of the source. Unless noted, the call rests on the fitted dose curve; in most records, active means well fitted curve in the direction sought with a large enough effect in the repeat runs; inconclusive means weak or mixed curves; inactive means no such curve, though single readings can be large; an effect the other way counts as inactive or inconclusive.

Tests used:
[1] = qHTS assay to identify small molecule antagonists of the estrogen related receptor (ERR) signaling pathway from Tox21 library - cell viability counter screen (AID 1224834); further: nearly all actives have a fitted effect of over 30% in size
In short: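 Cytotoxicity of test substances is gauged in the same ERR cells used for the antagonist screen, after 17.5 h of compound treatment at 37 C, by CellTiter-Fluor fluorescence measured after 30 min.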

[2] = target: Luciferin 4-monooxygenase (Photinus pyralis) (UniProt P08659); assay: qHTS assay to identify small molecule inhibitors of firefly luciferase (AID 1224835); further: nearly all actives have a fitted effect of over 25% in size; further: potency means the concentration at half of the fitted maximal effect
Chain of Luciferin 4-monooxygenase (Photinus pyralis) (P08659 whole entry, looked up): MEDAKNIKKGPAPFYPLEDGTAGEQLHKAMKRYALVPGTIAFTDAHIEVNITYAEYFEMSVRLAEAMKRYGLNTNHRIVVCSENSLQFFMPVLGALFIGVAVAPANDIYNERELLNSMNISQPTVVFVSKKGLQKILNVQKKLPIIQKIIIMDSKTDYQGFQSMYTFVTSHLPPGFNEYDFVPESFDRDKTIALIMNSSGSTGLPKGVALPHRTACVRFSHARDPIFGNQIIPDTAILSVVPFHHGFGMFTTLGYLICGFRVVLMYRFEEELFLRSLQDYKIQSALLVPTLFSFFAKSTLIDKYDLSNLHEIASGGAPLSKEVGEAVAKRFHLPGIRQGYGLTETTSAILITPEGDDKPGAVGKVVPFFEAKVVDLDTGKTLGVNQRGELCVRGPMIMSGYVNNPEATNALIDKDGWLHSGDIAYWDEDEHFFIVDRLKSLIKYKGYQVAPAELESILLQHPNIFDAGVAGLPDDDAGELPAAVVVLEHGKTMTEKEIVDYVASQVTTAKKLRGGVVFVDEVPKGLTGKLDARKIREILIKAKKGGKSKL
In short: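 Inhibition of purified Photinus luciferase is measured by luminescence. Substrate levels (D-luciferin, ATP) sit at their KM values. Each compound is tested in a concentration series.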

[3] = qHTS assay to identify small molecule agonists of the constitutive androstane receptor (CAR) signaling pathway - cell viability counter screen (AID 1224836); further: series mostly up to about 92 µM; nearly all actives have a fitted effect of over 45% in size
In short: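 23 h treatment, 37 C, 5% CO2. Cell line: HepG2 stably expressing hCAR with a CYP2B6-2.2kb construct. Co-treatment: PK11195, 0.75 uM final. Read-out: CellTiter-Fluor fluorescence intensity.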

[4] = qHTS assay to identify small molecule antagonists of the constitutive androstane receptor (CAR) signaling pathway - cell viability counter screen (AID 1224837); further: series mostly up to about 92 µM; nearly all actives have a fitted effect of over 45% in size
In short: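 Multiplexed cytotoxicity read-out for the CAR antagonist screen: double-stable HepG2-CYP2B6-hCAR cells co-treated with 50 nM CITCO (final) and compound over 15 concentrations, incubated 23 hr, then assessed by CellTiter-Fluor fluorescence.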

[5] = target: Nuclear receptor subfamily 1 group I member 3 (Homo sapiens) (UniProt Q14994); assay: qHTS assay to identify small molecule antagonists of the constitutive androstane receptor (CAR) signaling pathway (AID 1224838); further: nearly all actives have a fitted effect of over 40% in size; further: potency means the concentration at half of the fitted maximal effect
Chain of Nuclear receptor subfamily 1 group I member 3 (Homo sapiens) (Q14994 whole entry, looked up): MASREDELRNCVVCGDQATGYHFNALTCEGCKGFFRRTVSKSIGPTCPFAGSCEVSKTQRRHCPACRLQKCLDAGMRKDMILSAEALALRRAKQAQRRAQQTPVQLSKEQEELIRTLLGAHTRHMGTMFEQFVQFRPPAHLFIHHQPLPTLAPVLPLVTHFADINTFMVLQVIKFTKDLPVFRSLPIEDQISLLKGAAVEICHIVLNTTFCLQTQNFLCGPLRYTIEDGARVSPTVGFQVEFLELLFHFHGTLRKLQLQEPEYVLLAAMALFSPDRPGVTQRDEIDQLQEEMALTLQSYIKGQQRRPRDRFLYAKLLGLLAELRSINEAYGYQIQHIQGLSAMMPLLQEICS
In short: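 Compounds were titrated across 15 concentrations onto HepG2 cells double-stably expressing hCAR and a CYP2B6-2.2kb reporter, together with 50 nM CITCO (final). After 24 h at 37 C, luciferase activity was measured by luminescence.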

[6] = target: Nuclear receptor subfamily 1 group I member 3 (Homo sapiens) (UniProt Q14994); assay: qHTS assay to identify small molecule agonists of the constitutive androstane receptor (CAR) signaling pathway (AID 1224839); further: nearly all actives have a fitted effect of over 15% in size; further: potency means the concentration at half of the fitted maximal effect
In short: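 Compounds tested at 15 concentrations on HepG2 cells stably harbouring hCAR and CYP2B6-2.2kb reporter constructs, co-treated with PK11195 (0.75 uM final), 24 h at 37 C; luminescent reporter signal quantified.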

[7] = qHTS assay to identify small molecule antagonists of the estrogen related receptor signaling pathway with the pleiotropic PPARgamma coactivator (PGC) from Tox21 10K library - cell viability counter screen (AID 1224840; active means well fitted cell-killing curve with a large enough effect in the repeat runs, not every such curve was filed as active; further: nearly all actives have a fitted effect of over 40% in size)
In short: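 Step one, plate 2,000 PGC/ERR cells per well; step two, incubate 6 h at 37 C/5% CO2; step three, pin-transfer compounds; step four, incubate 17.5 h; step five, add CellTiter-Fluor and read fluorescence after 30 min.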

[8] = qHTS assay to identify small molecule antagonists of the estrogen related receptor signaling pathway with the pleiotropic PPARgamma coactivator (PGC) from Tox21 10K library (AID 1224841; call rule not given here; further: series mostly up to about 92 µM; actives are mostly falling curves and most rising ones were filed inactive; nearly all actives have a fitted effect of over 50% in size)
In short: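 Antagonism in this quantitative HTS is taken from loss of luciferase signal in PGC/ERR cells. Cells (2,000/well) are treated with compounds in DMSO after a 6 h settling period and read by One-Glo luminescence after 18 h.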

[9] = qHTS assay to identify small molecule agonists of the estrogen related receptor signaling pathway with the pleiotropic PPARgamma coactivator (PGC) from Tox21 10K library (AID 1224842); further: nearly all actives have a fitted effect of over 15% in size
In short: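 Luminescence from One-Glo (30 min, room temperature) measured after PGC/ERR cells had 18 h at 37 C with pinned compound (23 nL in DMSO). Cells had been seeded at 2,000 per well and pre-incubated 6 h.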

Row | Compound | Potency [1] | Potency [2] | Potency [3] | Potency [4] | Potency [5] | Potency [6] | Potency [7] | Potency [8] | Potency [9] | viability change, negative = cytotoxic [1] | viability change, negative = cytotoxic [3] | activity change, negative = cytotoxicity [4] | activity, negative = inhibition [5] | viability change, negative = cytotoxic [7]
1 | O=C(NC1CCN(CCc2c[nH]c3ccccc23)CC1)c1ccccc1 | inactive | inactive | inactive | inactive | inactive | inactive | inactive | – | – | – | – | – | – | –
2 | O=c1[nH][nH]c2ccccc12 | inactive | inactive | inactive | inactive | 55.5 µM (active) | – | inactive | – | – | – | – | – | – | –
3 | O=C(OCCOCCOCCOC(=O)c1ccccc1)c1ccccc1 | inactive | inactive | inactive | inactive | inactive | inactive | inactive | – | – | – | – | – | – | –
4 | O=C1OC(=O)C2CC=CCC12 (stereo not given) | inactive | inactive | inactive | inactive | inactive | – | inactive | – | – | – | – | – | – | –
5 | Cc1ccc2ccccc2c1[N+](=O)[O-] | inactive | inactive | inactive | inactive | inactive | inactive | inactive | – | – | – | – | – | – | –
6 | C(/C=C/C=C/Nc1ccccc1)=Nc1ccccc1 | inactive | inactive | inactive | inactive | inactive | inactive | inactive | – | – | – | – | – | – | –
7 | Cc1cc(C)c(C)c(O)c1 | inactive | inactive | inactive | inactive | inactive | inactive | inactive | inactive | inactive | – | – | – | – | –
8 | CCC(=O)O[C@@H]1C[C@H]2CC[C@]1(C)C2(C)C | inactive | inactive | inactive | inactive | inactive | inactive | inactive | inactive | inactive | – | – | – | – | –
9 | CCN(CCCCOC(=O)c1ccc(OC)c(OC)c1)C(C)Cc1ccc(OC)cc1 (stereo not given) | inactive | inactive | inactive | inactive | inactive | inactive | inactive | inactive | inactive | – | – | – | – | –
10 | C=CC(=O)NC(C)(C)C | inactive | inactive | inactive | inactive | inactive | inactive | inactive | – | – | – | – | – | – | –
11 | O=C(Cl)c1ccc(F)c(Cl)c1 | inactive | inactive | inactive | inactive | inactive | inactive | inactive | – | inactive | – | – | – | – | –
12 | O=C(O)c1ccc(O)c(O)c1 | inactive | inactive | inactive | inactive | inactive | inactive | inactive | – | – | – | – | – | – | –
13 | CCCCCCOC(=O)c1ccccc1 | inactive | 15.9 µM (active) | inactive | inactive | inactive | inactive | inactive | inactive | inactive | – | – | – | – | –
14 | CC(=O)c1cccnc1 | inactive | inactive | inactive | inactive | inactive | inactive | inactive | inactive | inactive | – | – | – | – | –
15 | O=C(OCCCCCOC(=O)c1ccccc1)c1ccccc1 | inactive | inactive | inactive | inactive | inactive | inactive | inactive | inactive | inactive | – | – | – | – | –
16 | O=C(O)CNc1ccccc1 | inactive | inactive | inactive | inactive | inactive | inactive | inactive | inactive | inactive | – | – | – | – | –
17 | C[C@]12CCC(=O)C=C1[C@@H]1C[C@@H]1[C@H]1[C@@H]3[C@@H]4C[C@@H]4[C@@]4(CCC(=O)O4)[C@@]3(C)CC[C@@H]12 | inactive | inactive | inactive | inactive | inactive | inactive | inactive | – | inactive | – | – | – | – | –
18 | c1ccc(-c2ccc(-c3ccccc3)cc2)cc1 | – | 0.82 µM (active) | – | – | – | 3.53 µM (active) | – | – | – | 0.464% [at 19 µM] | 4.23% [at 19 µM] | -2.21% [at 19 µM] | 139% [at 19 µM] | 3.19% [at 19 µM]
19 | CCC(=O)O[C@]1(C(=O)COC)[C@@H](C)C[C@H]2[C@@H]3CCC4=CC(=O)C=C[C@]4(C)C3(F)[C@@H](O)C[C@@]21C (stereo not given in full) | inactive | inactive | inactive | inactive | inactive | inactive | inactive | inactive | inactive | – | – | – | – | –
20 | CC(CN=Cc1ccccc1O)N=Cc1ccccc1O (stereo not given) | inactive | inactive | inactive | inactive | inactive | inactive | inactive | – | – | – | – | – | – | –
21 | O=C(c1ccco1)N1CCNCC1 | inactive | inactive | inactive | inactive | inactive | inactive | inactive | inactive | inactive | – | – | – | – | –
22 | CCc1cnc(C(=O)O)c(C(=O)O)c1 | inactive | inactive | inactive | inactive | inactive | inactive | inactive | – | – | – | – | – | – | –
23 | Nc1ncnc2c1ncn2[C@@H]1O[C@H](CO)[C@@H](O)[C@H]1O | inactive | inactive | inactive | inactive | inactive | – | inactive | – | – | – | – | – | – | –
24 | CC(C)Oc1ccccc1O | inactive | inactive | inactive | inactive | inactive | – | inactive | inactive | inactive | – | – | – | – | –
25 | CC(C)(C)NCC(O)COc1ccc(NC(=O)NC2CCCCC2)cc1 (stereo not given) | inactive | inactive | inactive | inactive | inactive | – | inactive | – | – | – | – | – | – | –
26 | Cc1cc(N)n(-c2ccccc2)n1 | inactive | inactive | inactive | inactive | inactive | – | inactive | inactive | inactive | – | – | – | – | –
